# Experimental data taken from PubChem BioAssay AID1159580 (chemical genetic matrix, 2015).
# “And” between values parts separate entries of the source, which are not always exact repeats. Equal entries are not always repeated. Hit rate of the full screen: of about 5,500 compounds, about 2,000 (36%) were called active. Another 18% or so got no clear call; they are omitted. The list shows a part of the results. Unmarked numbers belong to inactive results. Rule as the data show it: active = normalized growth mostly below about 0.91 (no sharp cut-off); inconclusive = no clear call, values can overlap the other calls; inactive = mostly above about 0.92.
# Test: chemical genetic growth profiling, strain panel (AID 1159580);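 also: tested at 20 µM; growth read once vehicle control cultures reached saturation at 30 °C; 1 = growth at the plate median or of vehicle wells; lower values mean less growth of the strain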
# Conditions: S. cerevisiae deletion strains, growth OD
smiles,measurement,setting,value
COc1ccc2cc1Oc1ccc(cc1)C[C@H]1c3cc(c(OC)cc3CCN1C)Oc1c(OC)c(OC)cc3c1[C@H](C2)N(C)CC3,normalized growth,"locus YAL013W, strain DEP1, active compounds read low",1.01
same,normalized growth,"locus YAL021C, strain ccr4, active compounds read low",0.853 (active)
same,normalized growth,"locus YAL026C, strain drs2, active compounds read low",1
same,normalized growth,"locus YAL030W, strain snc1, active compounds read low",1.01
same,normalized growth,"locus YBL061C, strain skt5, active compounds read low",1.01
same,normalized growth,"locus YBR009C, strain hhf1, active compounds read low",0.982
same,normalized growth,"locus YBR021W, strain FUR4, active compounds read low",0.596 (active)
same,normalized growth,"locus YBR023C, strain chs3, active compounds read low",1.01
same,normalized growth,"locus YBR171W, strain sec66, active compounds read low",1.02
same,normalized growth,"locus YBR229C, strain ROT2, active compounds read low",1.01
same,normalized growth,"locus YBR231C, strain swc5, active compounds read low",0.988
same,normalized growth,"locus YBR279W, strain paf1, active compounds read low",0.998
same,normalized growth,"locus YCL011C, strain gbp2, active compounds read low",0.988
same,normalized growth,"locus YCL016C, strain dcc1, active compounds read low",0.968
same,normalized growth,"locus YCL029C, strain bik1, active compounds read low",1.03
same,normalized growth,"locus YCL069W, strain vba3, active compounds read low",1.01
same,normalized growth,"locus YCR088W, strain abp1, active compounds read low",1.01
same,normalized growth,"locus YDL005C, strain med2, active compounds read low",1
same,normalized growth,"locus YDL035C, strain GPR1, active compounds read low",0.977
same,normalized growth,"locus YDL040C, strain nat1, active compounds read low",1
same,normalized growth,"locus YDL074C, strain BRE1, active compounds read low",0.972
same,normalized growth,"locus YDL101C, strain DUN1, active compounds read low",1.01
same,normalized growth,"locus YDL134C, strain PPH21, active compounds read low",1.01
same,normalized growth,"locus YDL185W, strain tfp1, active compounds read low",1.01
same,normalized growth,"locus YDL192W, strain arf1, active compounds read low",0.997
same,normalized growth,"locus YDR001C, strain nth1, active compounds read low",1.02
same,normalized growth,"locus YDR069C, strain doa4, active compounds read low",0.733 (active)
same,normalized growth,"locus YDR101C, strain arx1, active compounds read low",1.01
same,normalized growth,"locus YDR137W, strain rgp1, active compounds read low",0.998
same,normalized growth,"locus YDR150W, strain NUM1, active compounds read low",1.01
same,normalized growth,"locus YDR159W, strain sac3, active compounds read low",1.02
same,normalized growth,"locus YDR162C, strain NBP2, active compounds read low",0.974
same,normalized growth,"locus YDR195W, strain ref2",1.02
same,normalized growth,"locus YDR297W, strain sur2, active compounds read low",1
same,normalized growth,"locus YDR318W, strain mcm21, active compounds read low",1
same,normalized growth,"locus YDR334W, strain swr1, active compounds read low",1.01
same,normalized growth,"locus YDR335W, strain msn5, active compounds read low",0.999
same,normalized growth,"locus YDR388W, active compounds read low",0.241 (active)
same,normalized growth,"locus YDR392W, strain spt3, active compounds read low",0.79
same,normalized growth,"locus YDR502C, strain sam2, active compounds read low",0.99
same,normalized growth,"locus YEL003W, strain gim4, active compounds read low",0.998
same,normalized growth,"locus YEL037C, strain rad23, active compounds read low",0.989
same,normalized growth,"locus YEL061C, strain CIN8 (second series), active compounds read low",1.01
same,normalized growth,"locus YEL061C, strain CIN8, active compounds read low",1.01
same,normalized growth,"locus YER015W, strain faa2, active compounds read low",0.997
same,normalized growth,"locus YER016W, strain bim1, active compounds read low",1
same,normalized growth,"locus YER110C, active compounds read low",1.03
same,normalized growth,"locus YER111C, strain swi4, active compounds read low",0.997
same,normalized growth,"locus YER155C, strain BEM2 (second series), active compounds read low",0.887
same,normalized growth,"locus YER155C, strain BEM2, active compounds read low",1.03
same,normalized growth,"locus YER167W, strain BCK2, active compounds read low",0.964
same,normalized growth,"locus YFR010W, strain ubp6, active compounds read low",0.854 (active)
same,normalized growth,"locus YGL078C, strain dbp3, active compounds read low",1.01
same,normalized growth,"locus YGL086W, strain mad1, active compounds read low",0.983
same,normalized growth,"locus YGL167C, strain pmr1, active compounds read low",1
same,normalized growth,"locus YGL173C, strain kem1, active compounds read low",1.02
same,normalized growth,"locus YGL227W, strain vid30, active compounds read low",0.997
same,normalized growth,"locus YGL240W, strain doc1, active compounds read low",1.01
same,normalized growth,"locus YGL248W, strain PDE1, active compounds read low",1
same,normalized growth,"locus YGL253W, strain hxk2, active compounds read low",1.01
same,normalized growth,"locus YGR078C, strain PAC10, active compounds read low",0.996
same,normalized growth,"locus YGR135W, strain pre9, active compounds read low",0.931
same,normalized growth,"locus YGR229C, strain SMI1, active compounds read low",0.993
same,normalized growth,"locus YGR252W, strain gcn5, active compounds read low",0.855
same,normalized growth,"locus YHR013C, strain ard1, active compounds read low",0.902
same,normalized growth,"locus YHR027C, strain rpn1, active compounds read low",1.02
same,normalized growth,"locus YHR030C, strain SLT2, active compounds read low",1.01 and 1
same,normalized growth,"locus YHR079C, strain IRE1 (second series), active compounds read low",1.01
same,normalized growth,"locus YHR079C, strain IRE1, active compounds read low",0.987
same,normalized growth,"locus YHR094C, strain hxt1, active compounds read low",1.02
same,normalized growth,"locus YHR129C, strain ARP1, active compounds read low",1.01
same,normalized growth,"locus YHR142W, strain chs7, active compounds read low",1.01
same,normalized growth,"locus YHR200W, strain rpn10, active compounds read low",0.989
same,normalized growth,"locus YIL066C, strain RNR3, active compounds read low",1
same,normalized growth,"locus YIL073C, strain SPO22, active compounds read low",1.31
same,normalized growth,"locus YIL125W, strain kgd1, active compounds read low",1.01
same,normalized growth,"locus YIR030C, strain dcg1, active compounds read low",1.02
same,normalized growth,"locus YJL092W, strain hpr5, active compounds read low",1.01
same,normalized growth,"locus YJL095W, strain BCK1 (second series), active compounds read low",1.02
same,normalized growth,"locus YJL095W, strain BCK1, active compounds read low",1.02 and 1.06
same,normalized growth,"locus YJL115W, strain asf1, active compounds read low",1.01
same,normalized growth,"locus YJL129C, strain trk1, active compounds read low",1.01
same,normalized growth,"locus YJL134W, strain LCB3, active compounds read low",1.02
same,normalized growth,"locus YJL154C, strain vps35, active compounds read low",1
same,normalized growth,"locus YJL164C, strain tpk1, active compounds read low",0.986
same,normalized growth,"locus YJL166W, strain qcr8, active compounds read low",0.984
same,normalized growth,"locus YJL168C, strain set2, active compounds read low",1.01
same,normalized growth,"locus YJL187C, strain SWE1 (second series), active compounds read low",1
same,normalized growth,"locus YJR043C, strain POL32, active compounds read low",0.996
same,normalized growth,"locus YJR066W, strain TOR1, active compounds read low",0.955
same,normalized growth,"locus YJR075W, strain HOC1, active compounds read low",0.924
